The source made the active and inactive calls. Unless noted, the call rests on the fitted dose curve; in most records, active means well fitted curve in the direction sought with a large enough effect in the repeat runs; inconclusive means weak or mixed curves; inactive means no such curve, though single readings can be large; an effect the other way counts as inactive or inconclusive.
Assays:
[1] = qHTS assay to identify small molecule antagonists of the thyroid receptor (TR) signaling pathway - cell viability counter screen (AID 743064); further: nearly all actives have a fitted effect of over 50% in size; further: potency means the concentration at half of the fitted maximal effect
Procedure, shortened: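 GH3.TRE-Luc rat pituitary cells dosed after 4 hr plating, co-stimulated with T3 at 1 nM final, incubated 23.5 h at 37 C. Viability measured in the same wells by CellTiter-Fluor fluorescence after 30 min further at 37 C.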

[2] = qHTS assay to identify small molecule antagonists of the thyroid receptor (TR) signaling pathway (AID 743065); further: nearly all actives have a fitted effect of over 55% in size; further: potency means the concentration at half of the fitted maximal effect
Procedure, shortened: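 GH3.TRE-Luc rat pituitary cells carrying two TR response elements driving luciferase were plated for 4 h, given compound plus 1 nM T3 (final), and incubated 23.5 h at 37 C. ONE-Glo luminescence measured reporter inhibition; CellTiter-Fluor fluorescence tracked cytotoxicity.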

[3] = test system: thyroid hormone receptor (rat, GH3 cells); experiment: qHTS assay to identify small molecule agonists of the thyroid receptor (TR) signaling pathway (AID 743066; calls by dose curve)
[4] = biological target: Estrogen receptor (Homo sapiens) (UniProt P03372); experiment: qHTS assay to identify small molecule agonists of the estrogen receptor alpha (ER-alpha) signaling pathway (AID 743075; calls by dose curve; further: potency means the concentration at half of the fitted maximal effect)
Chain of Estrogen receptor (Homo sapiens) (P03372 whole entry, looked up): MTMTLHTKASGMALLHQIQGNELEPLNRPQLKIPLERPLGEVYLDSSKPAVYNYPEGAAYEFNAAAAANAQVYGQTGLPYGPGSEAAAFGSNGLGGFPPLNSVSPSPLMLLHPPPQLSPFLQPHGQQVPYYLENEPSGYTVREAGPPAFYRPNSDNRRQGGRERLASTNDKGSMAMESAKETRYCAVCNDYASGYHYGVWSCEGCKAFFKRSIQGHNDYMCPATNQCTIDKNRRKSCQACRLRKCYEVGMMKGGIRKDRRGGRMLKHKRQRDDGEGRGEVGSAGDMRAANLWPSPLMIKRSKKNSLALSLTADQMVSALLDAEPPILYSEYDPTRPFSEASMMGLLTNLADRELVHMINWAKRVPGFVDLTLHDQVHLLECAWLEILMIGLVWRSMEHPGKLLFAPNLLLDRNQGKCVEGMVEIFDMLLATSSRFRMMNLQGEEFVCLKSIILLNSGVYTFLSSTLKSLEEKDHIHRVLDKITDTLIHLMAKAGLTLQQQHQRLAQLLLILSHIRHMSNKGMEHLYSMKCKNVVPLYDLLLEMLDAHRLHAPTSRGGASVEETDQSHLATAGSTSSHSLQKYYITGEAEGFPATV

[5] = biological target: Estrogen receptor (Homo sapiens) (UniProt P03372); experiment: qHTS assay to identify small molecule agonists of the estrogen receptor alpha (ER-alpha) signaling pathway using the BG1 cell line (AID 743079); further: nearly all actives have a fitted effect of over 20% in size; further: potency means the concentration at half of the fitted maximal effect
[6] = qHTS assay to identify small molecule antagonists of the estrogen receptor alpha (ER-alpha) signaling pathway using the BG1 cell line (AID 743080; calls by dose curve;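 further: BG1 cells stimulated with 17beta-estradiol alongside compound; nearly all actives have a fitted effect of over 25% in size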; further: potency means the concentration at half of the fitted maximal effect)
Procedure, shortened: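 Luciferase inhibition measured with ONE-Glo after 30 min at RT in BG1Luc4E2 cells given test compounds and 17beta-estradiol for 21.5 h at 37 C; CellTiter-Fluor viability read in the same wells beforehand.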

[7] = biological target: Aromatase (Homo sapiens) (UniProt P11511); experiment: qHTS assay to identify aromatase inhibitors (AID 743083); further: nearly all actives have a fitted effect of over 55% in size; further: potency means the concentration at half of the fitted maximal effect
Chain of Aromatase (Homo sapiens) (P11511 whole entry, looked up): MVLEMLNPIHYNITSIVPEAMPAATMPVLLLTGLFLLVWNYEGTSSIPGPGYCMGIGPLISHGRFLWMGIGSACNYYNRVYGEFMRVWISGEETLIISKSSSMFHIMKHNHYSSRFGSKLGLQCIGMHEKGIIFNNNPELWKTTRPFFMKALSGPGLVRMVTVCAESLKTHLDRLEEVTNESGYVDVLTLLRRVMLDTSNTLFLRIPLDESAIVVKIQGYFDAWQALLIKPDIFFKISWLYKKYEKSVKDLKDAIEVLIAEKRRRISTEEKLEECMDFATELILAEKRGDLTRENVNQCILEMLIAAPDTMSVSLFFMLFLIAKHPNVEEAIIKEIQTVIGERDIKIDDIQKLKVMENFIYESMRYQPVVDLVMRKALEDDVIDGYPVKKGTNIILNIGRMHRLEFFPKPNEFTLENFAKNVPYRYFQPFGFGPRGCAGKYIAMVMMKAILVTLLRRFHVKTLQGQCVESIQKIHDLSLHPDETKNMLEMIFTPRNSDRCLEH

[8] = qHTS assay to identify aromatase inhibitors - cell viability counter screen (AID 743084);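 further: cells stimulated with testosterone during compound exposure; nearly all actives have a fitted effect of over 55% in size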
[9] = biological target: Aryl hydrocarbon receptor (Homo sapiens) (UniProt P35869); experiment: qHTS assay to identify small molecule that activate the aryl hydrocarbon receptor (AhR) signaling pathway (AID 743085); further: nearly all actives have a fitted effect of over 15% in size; further: potency means the concentration at half of the fitted maximal effect;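 on activation: HG2L7.5c1 human HepG2 liver cells with stably integrated DRE-driven firefly reporter; series mostly up to about 70 µM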
Chain of Aryl hydrocarbon receptor (Homo sapiens) (P35869 whole entry, looked up): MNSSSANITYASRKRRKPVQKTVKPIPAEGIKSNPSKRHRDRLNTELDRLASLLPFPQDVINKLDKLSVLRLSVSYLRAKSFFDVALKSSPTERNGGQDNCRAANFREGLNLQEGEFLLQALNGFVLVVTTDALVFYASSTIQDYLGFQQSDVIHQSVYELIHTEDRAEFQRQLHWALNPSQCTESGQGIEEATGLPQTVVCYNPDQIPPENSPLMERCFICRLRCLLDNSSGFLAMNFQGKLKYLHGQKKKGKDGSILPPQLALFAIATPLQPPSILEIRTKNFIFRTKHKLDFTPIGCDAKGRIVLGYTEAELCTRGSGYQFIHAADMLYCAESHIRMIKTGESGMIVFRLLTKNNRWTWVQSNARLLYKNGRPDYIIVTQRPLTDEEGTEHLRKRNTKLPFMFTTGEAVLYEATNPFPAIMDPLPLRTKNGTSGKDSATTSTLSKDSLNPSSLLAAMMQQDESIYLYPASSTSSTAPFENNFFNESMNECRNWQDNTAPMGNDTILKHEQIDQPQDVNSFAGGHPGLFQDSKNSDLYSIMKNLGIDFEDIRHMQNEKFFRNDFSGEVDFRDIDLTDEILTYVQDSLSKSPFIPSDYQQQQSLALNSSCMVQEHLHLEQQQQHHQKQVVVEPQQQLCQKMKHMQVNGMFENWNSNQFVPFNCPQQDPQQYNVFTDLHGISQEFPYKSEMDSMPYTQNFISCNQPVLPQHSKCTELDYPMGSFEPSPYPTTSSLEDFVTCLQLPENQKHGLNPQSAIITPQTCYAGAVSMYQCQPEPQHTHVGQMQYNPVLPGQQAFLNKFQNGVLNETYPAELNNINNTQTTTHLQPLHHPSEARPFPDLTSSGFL
Procedure, shortened: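 HepG2 cells stably carrying a 20-DRE firefly luciferase reporter (HG2L7.5c1) treated with compound for 24 hr at 37C. Luciferase read by ONE-Glo luminescence, with CellTiter-Fluor viability read first.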

[10] = qHTS assay to identify small molecule that activate the aryl hydrocarbon receptor (AhR) signaling pathway - cell viability counter screen (AID 743086); further: nearly all actives have a fitted effect of over 45% in size; further: potency means the concentration at half of the fitted maximal effect
Procedure, shortened: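 HepG2-AhR-luc (HG2L7.5c1) cells, 4000/well, were preincubated 5 h at 37C, exposed to compound in qHTS format for 24 hr at 37C, then given CellTiter-Fluor for 30 min; viability was read as fluorescence in the reporter wells.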

[11] = qHTS assay for small molecule activators of the heat shock response signaling pathway - cell viability counter screen (AID 743209); further: nearly all actives have a fitted effect of over 50% in size
Procedure, shortened: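 Counter screen for cytotoxicity in HeLa HSE-bla reporter cells. Treatment was 5 h at 37 C; viability was detected by luminescent ATP assay (CellTiter-Glo) in the same wells as the beta-lactamase read.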

[12] = qHTS assay for small molecule activators of the heat shock response signaling pathway (AID 743210; active means well fitted activation curve with a large enough effect in the signal ratio in the repeat runs, with a control signal flat, not every such curve was filed as active; inconclusive means weak or mixed curves; the % refers to the signal ratio; further: series mostly up to about 63 µM)
Procedure, shortened: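 HSE-bla HeLa cells (beta-lactamase reporter under heat shock response elements) were exposed to compounds for 5 h at 37 C, then loaded with LiveBLAzer B/G FRET substrate for 2.5 h at room temperature before fluorescence reading.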

[13] = qHTS assay to identify small molecule antagonists of the estrogen receptor alpha (ER-alpha) signaling pathway - cell viability counter screen (AID 743074; calls by dose curve; further: nearly all actives have a fitted effect of over 45% in size)
[14] = qHTS assay to identify small molecule antagonists of the estrogen receptor alpha (ER-alpha) signaling pathway using the BG1 cell line - cell viability counter screen (AID 743081);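 further: compound given together with 17beta-estradiol as the ER stimulus; series mostly up to about 70 µM; nearly all actives have a fitted effect of over 45% in size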
[15] = qHTS assay to identify small molecule antagonists of the peroxisome proliferator-activated receptor gamma (PPARg) signaling pathway - cell viability counter screen (AID 743194); conditions: Potency: co-treated with 50 nM rosiglitazone; further: nearly all actives have a fitted effect of over 55% in size; further: potency means the concentration at half of the fitted maximal effect
Procedure, shortened: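 PPARg-UAS-bla HEK293H cells were plated, rested 5 h at 37 C, then treated with compounds plus rosiglitazone (50 nM final) for 17 h at 37 C; viability was then read by CellTiter-Glo luminescence after 30 min at room temperature.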

[16] = qHTS assay for small molecule agonists of the antioxidant response element (ARE) signaling pathway - cell viability counter screen (AID 743203; calls by dose curve; further: nearly all actives have a fitted effect of over 55% in size; further: potency means the concentration at half of the fitted maximal effect)
Procedure, shortened: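 Compounds in DMSO were pinned onto ARE-bla HepG2 cells plated 5 hrs earlier at 2,000 cells/well. Sixteen hours later at 37C/5% CO2, CellTiter-Glo was added and luminescence measured after 30 min at room temperature.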

[17] = biological target: Peroxisome proliferator-activated receptor gamma (Homo sapiens) (UniProt P37231); experiment: qHTS assay to identify small molecule agonists of the peroxisome proliferator-activated receptor gamma (PPARg) signaling pathway (AID 743094; active means well fitted activation curve with a large enough effect in the signal ratio in the repeat runs, not every such curve was filed as active; inconclusive means weak or mixed curves, or effect the other way; inactive means no such curve, though single readings can be large or run the other way; the % refers to the signal ratio)
Chain of Peroxisome proliferator-activated receptor gamma (Homo sapiens) (P37231 whole entry, looked up): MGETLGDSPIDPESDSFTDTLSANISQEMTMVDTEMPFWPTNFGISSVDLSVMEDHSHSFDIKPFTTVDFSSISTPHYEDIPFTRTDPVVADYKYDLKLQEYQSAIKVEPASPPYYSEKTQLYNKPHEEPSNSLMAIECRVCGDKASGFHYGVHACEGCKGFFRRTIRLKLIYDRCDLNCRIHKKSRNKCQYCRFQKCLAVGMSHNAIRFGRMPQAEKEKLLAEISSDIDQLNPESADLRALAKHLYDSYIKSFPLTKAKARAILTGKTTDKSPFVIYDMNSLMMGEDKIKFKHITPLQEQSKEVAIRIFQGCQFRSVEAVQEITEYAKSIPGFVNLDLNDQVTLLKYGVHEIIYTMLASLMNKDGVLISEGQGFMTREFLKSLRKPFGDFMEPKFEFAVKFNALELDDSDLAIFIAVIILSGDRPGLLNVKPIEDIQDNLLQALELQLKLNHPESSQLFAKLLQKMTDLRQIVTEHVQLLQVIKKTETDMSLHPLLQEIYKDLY
Procedure, shortened: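 Following 5 h plating at 37C, PPARg-bla HEK293H cells receive compound or DMSO for 17 h; fluorescence intensity is recorded after LiveBLAzer B/G loading for 1 h at room temperature.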

[18] = biological target: Peroxisome proliferator-activated receptor gamma (Homo sapiens) (UniProt P37231); experiment: qHTS assay to identify small molecule antagonists of the peroxisome proliferator-activated receptor gamma (PPARg) signaling pathway (AID 743191; calls by dose curve; further: nearly all actives have a fitted effect of over 30% in size; further: potency means the concentration at half of the fitted maximal effect)
Procedure, shortened: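 GeneBLAzer PPARg UAS-bla HEK293H cells carrying a UAS-driven beta-lactamase reporter were plated at 3000 cells/well, preincubated 5 h at 37C, then given compound for 17 h at 37C; LiveBLAzer B/G FRET substrate was read after 1 h at room temperature.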

[19] = qHTS assay for small molecule agonists of the antioxidant response element (ARE) signaling pathway (AID 743202; active means well fitted activation curve with a large enough effect in the signal ratio in the repeat runs, not every such curve was filed as active; inconclusive means weak or mixed curves, or effect the other way; inactive means no such curve, though single readings can be large or run the other way; the % refers to the signal ratio; further: potency means the concentration at half of the fitted maximal effect)
Procedure, shortened: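 Read-out: LiveBLAzer B/G FRET substrate fluorescence after 2 h at room temperature, following 16 h compound treatment at 37 C of HepG2 cells carrying an ARE-driven beta-lactamase reporter.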

[20] = biological target: Estrogen receptor (Homo sapiens) (UniProt P03372); experiment: qHTS assay to identify small molecule antagonists of the estrogen receptor alpha (ER-alpha) signaling pathway (AID 743069; active means well fitted curve in the direction sought with a large enough effect in the signal ratio in the repeat runs, not every such curve was filed as active; inconclusive means weak or mixed curves, or effect the other way; inactive means no such curve, though single readings can be large or run the other way; the % refers to the signal ratio; further: potency means the concentration at half of the fitted maximal effect)
Procedure, shortened: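 HEK293 cells stably carrying an ER-alpha-UAS-bla beta-lactamase reporter were pre-cultured overnight in 2% charcoal-stripped FBS medium. Test compounds in DMSO were added together with 17beta-estradiol for 18 hr at 37C. Read-out was fluorescence after 2 hr with LiveBLAzer B/G FRET substrate at room temperature.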

Measured: Potency

COCCOCCO
active: [1] 30.6 µM | [2] 48.6 µM
inactive: [3] | [4] | [5] | [6] | [7] | [8] | [9] | [10] | [11] | [12]

CC(C)O.CC(C)O.OCCN(CCO)CCO.OCCN(CCO)CCO.[Ti]
inactive: [1] | [2] | [3] | [13] | [14] | [10] | [15] | [16] | [11]

OCCCBr
inactive: [3] | [4] | [5] | [6] | [7] | [8] | [10] | [17] | [15] | [12]
active: [1] 54.5 µM | [2] 61.1 µM

CCCCN=C=O
inactive: [1] | [2] | [3] | [14] | [7] | [8] | [9] | [10] | [17] | [18] | [16] | [11] | [12]

C=CC[C@]1(O)CC[C@H]2[C@@H]3CCC4=CC(=O)CCC4=C3C=C[C@@]21C
active: [2] 10.6 µM | [4] 1.69 µM [inconclusive] | [5] 1.33 µM | [6] 29.8 µM | [9] 5.96 µM
inactive: [1] | [3] | [14] | [8] | [10] | [16] | [11] | [12]

c1ccc(CN2CCNCC2)cc1
inactive: [1] | [2] | [3] | [13] | [14] | [8] | [9] | [10] | [15] | [19] | [16] | [11]

C=CC(=O)OCC(C)O (centres undefined)
inactive: [1] | [2] | [3] | [5] | [6] | [14] | [10] | [18] | [15] | [16] | [11] | [12]
active: [19] 8.91 µM

CCOP(O)OCC
inactive: [1] | [2] | [3] | [14] | [7] | [8] | [10] | [17] | [15] | [19] | [16] | [11] | [12]

O=C1NCN(c2ccccc2)C12CCN(CCCOc1ccc(F)cc1)CC2
inactive: [13] | [4] | [8] | [17] | [15] | [11]
active: [1] 13.3 µM | [2] 16.8 µM | [7] 16.8 µM | [10] 5.31 µM | [19] 2.37 µM

C[C@@H]1CC[C@H]2[C@@H](C)C(=O)O[C@@H]3O[C@@]4(C)CC[C@@H]1[C@]32OO4
inactive: [3] | [13] | [14] | [9] | [15] | [16] | [11] | [12]
active: [1] 5.96 µM | [2] 2.37 µM

O=C(N[C@H](c1ccccc1)[C@@H]1CN2CCC1CC2)c1c(Cl)ccc(C(F)(F)F)c1Cl
active: [1] 15.6 µM | [2] 39.2 µM | [10] 39.2 µM | [18] 4.97 µM | [16] 49.3 µM
inactive: [13] | [9] | [15] | [12]

Cn1sc(Cl)cc1=O
active: [1] 68.6 µM
inactive: [3] | [20] | [13] | [4] | [5] | [6] | [14] | [7] | [8] | [9] | [10] | [17] | [18] | [16] | [11]

Cc1ccc(-c2c(Cl)nc(C#N)n2S(=O)(=O)N(C)C)cc1
inactive: [14] | [9] | [10] | [17] | [11]
active: [1] 54.4 µM | [2] 13.7 µM | [6] 54.4 µM

c1cc2ccc3cccc4ccc(c1)c2c34
inactive: [1] | [2] | [3] | [4] | [5] | [6] | [7] | [8] | [9] | [11]

CC[C@H]1C[C@H]2[C@@H]3CCC4=CC(=O)CC[C@@H]4[C@H]3CC[C@]2(C)[C@H]1O
active: [2] 21.1 µM | [5] 10.6 µM | [19] 29.8 µM
inactive: [1] | [3] | [4] | [7] | [8] | [9] | [10] | [17] | [16] | [11] | [12]

CCCCCCCCCC(=O)O[C@H]1CC[C@H]2[C@@H]3CCC4=CC(=O)CC[C@@H]4[C@H]3CC[C@]12C
active: [4] 0.848 µM [inconclusive] | [5] 0.188 µM
inactive: [1] | [2] | [3] | [6] | [14] | [7] | [8] | [9] | [10] | [17] | [18] | [16] | [12]

NCCCNCCCN
inactive: [14] | [9] | [10] | [16] | [12]
active: [1] 62.1 µM | [2] 62.1 µM | [7] 62.1 µM

O=C(O)C(F)(F)C(F)(F)C(F)(F)C(F)(F)C(F)(F)C(F)(F)C(F)(F)C(F)(F)C(F)(F)C(F)(F)F
inactive: [1] | [2] | [3] | [14] | [7] | [8] | [9] | [10] | [15] | [16] | [11] | [12]

CCC(C)(NC(=O)c1cc(Cl)c(C)c(Cl)c1)C(=O)CCl (centres undefined)
inactive: [14] | [9]
active: [1] 15.4 µM | [2] 8.69 µM | [20] 62 µM [inconclusive] | [7] 61.5 µM | [15] 39.1 µM | [16] 21.8 µM

CCOC(=O)COc1cc(-c2nn(C)c(OC(F)F)c2Cl)c(F)cc1Cl
inactive: [1] | [2] | [3] | [13] | [7] | [8] | [10] | [18] | [19] | [16] | [11]

Cc1ccccc1C(=O)Nc1cccc(OC(C)C)c1
inactive: [1] | [3] | [20] | [13] | [4] | [5] | [6] | [14] | [7] | [8] | [10] | [16] | [11] | [12]
active: [18] 49 µM

CC1Sc2c(C(=O)O)c(=O)c3cc(F)c(N4CCNCC4)cc3n21 (centres undefined)
inactive: [19] | [16] | [11] | [12]

O=S(=O)(O)C(F)(F)C(F)(F)C(F)(F)C(F)(F)F
inactive: [3] | [20] | [4] | [5] | [6] | [9] | [16] | [12]

CO[C@@H]1[C@H](OC(=O)NC(=O)CCl)CC[C@]2(CO2)[C@H]1[C@@]1(C)O[C@@H]1CC=C(C)C
inactive: [3] | [13] | [5] | [6] | [14] | [7] | [9] | [10] | [15] | [16]

CCCCC(CC)COP(=O)(Oc1ccccc1)Oc1ccccc1 (centres undefined)
inactive: [3] | [20] | [13] | [4] | [5] | [6] | [14] | [7] | [8] | [10] | [17] | [18] | [15] | [16] | [11] | [12]

CCCN(CC1CC1)c1c([N+](=O)[O-])cc(C(F)(F)F)cc1[N+](=O)[O-]
inactive: [3] | [20] | [13] | [4] | [5] | [6] | [14] | [7] | [8] | [10] | [17] | [18] | [15] | [19] | [16] | [11] | [12]

Source: PubChem BioAssay (Tox21)
